Assay outcomes: PubChem BioAssay, National Center for Advancing Translational Sciences (NCATS)
In the library only some 9.2% were active in any assay of this set; here they are far more common.
FLuc modulator: qHTS profiling assay for firefly luciferase inhibitor/activator using purifed enzyme and Km concentrations of substrates (counterscreen for miR-21 project); Luciferin 4-monooxygenase (Photinus pyralis), P08659; purified FLuc, Km substrates, luminescence inhibition; Potency, µM (highest dose often 57.5 µM), for inactives: at the top dose activity change, negative = inhibition, hits mostly inhibitors; 360,000 compounds, 6.9% hits;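 note: plate controls were vehicle for no effect and reference inhibitor for full effect; nearly all actives have a fitted effect of over 55% in size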
Target sequence (P08659 whole entry, looked up): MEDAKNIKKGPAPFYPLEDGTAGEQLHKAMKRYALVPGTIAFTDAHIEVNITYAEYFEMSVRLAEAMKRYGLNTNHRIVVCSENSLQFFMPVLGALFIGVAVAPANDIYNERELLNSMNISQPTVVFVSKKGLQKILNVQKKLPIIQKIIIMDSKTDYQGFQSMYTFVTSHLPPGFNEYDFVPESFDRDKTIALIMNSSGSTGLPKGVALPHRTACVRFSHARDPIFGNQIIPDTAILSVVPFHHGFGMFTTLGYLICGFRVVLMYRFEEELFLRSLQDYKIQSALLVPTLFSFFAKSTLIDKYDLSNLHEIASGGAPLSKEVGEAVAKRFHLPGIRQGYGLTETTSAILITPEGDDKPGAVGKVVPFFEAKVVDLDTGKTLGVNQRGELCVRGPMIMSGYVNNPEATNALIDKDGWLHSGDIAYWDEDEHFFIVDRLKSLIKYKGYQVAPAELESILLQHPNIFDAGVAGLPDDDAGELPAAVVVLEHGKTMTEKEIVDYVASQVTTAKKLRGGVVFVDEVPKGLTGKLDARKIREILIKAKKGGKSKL
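Purified P. pyralis luciferase, 10 nM final, with Km-level 10 uM D-luciferin and 10 uM ATP in 50 mM Tris acetate pH 7.5, 10 mM Mg acetate, 0.01% Tween-20, 0.05% BSA; 6-point qHTS titration about 60 µM downward; luminescence read.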
ELG1 DNA repair: qHTS screen for small molecules that inhibit ELG1-dependent DNA repair in human embryonic kidney (HEK293T) cells expressing luciferase-tagged ELG1; 330,000 compounds, 2.3% hits; HEK293T ELG1-luciferase reporter, luminescence, 16 h; DNA damage induced by 5-fluorouridine; AID 504467, 2011; Potency, µM (series often up to 46.1 µM), inactives show at the highest dose activity change, negative = inhibition, actives largely listed as inhibitors; note: % is set by controls: 0 for no effect and ±100 for the full control effect; nearly all actives have a fitted effect of over 55% in size
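Overnight (16 hr) co-exposure of 2,000 cells/well to 5-fluorouridine and compound at 37 °C preceded detection. Luciferase was quantified via ONE-Glo luminescence; loss of signal denotes inhibition.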
ELG1 genotoxic: qHTS screen for small molecules that induce genotoxicity in human embryonic kidney (HEK293T) cells expressing luciferase-tagged ELG1 | HEK293T ELG1-luciferase reporter, luminescence, 16 h | Potency, µM (doses to about 46 µM), without a hit: at the highest dose activity change, positive = activation, hits mostly activators | 330,000 compounds, 1.3% hits; note: % of control where 0% means no effect; nearly all actives have a fitted effect of over 60% in size
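Step 1: seed 2,000 HEK293T ELG1-luciferase cells per well. Step 2: add compound or DMSO, incubate 16 hr at 37 °C. Step 3: ONE-Glo, 30 min at room temperature, read luminescence.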
NPC1 prom act: qHTS Assay for NPC1 Promoter Activators; Huh7 NPC1 promoter luciferase reporter, 24 h; Potency, µM (doses to about 9.22 µM), inactives show at the highest dose activation, most hits filed as activators; 320,000 compounds, 2.4% hits; AID 485313, 2010; note: % of control where 0% means no effect; nearly all actives have a fitted effect of over 60% in size
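Quantitative HTS used a cell-based reporter: Huh7 cells stably bearing the NPC1 promoter upstream of luciferase were treated with compounds for 24 h, and promoter activation was read as luminescence.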
Rab9 promoter act: qHTS Assay for Rab9 Promoter Activators | Huh7 Rab9 promoter-luciferase reporter, luminescence, 24 h | Potency, µM (doses to about 9.22 µM), for the others: at the top dose activation, negative = inhibition, usual class: activators | 320,000 compounds, 2.8% hits; note: % of control where 0% means no effect; nearly all actives have a fitted effect of over 60% in size
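Stable Rab9-luc Huh7, 1500 cells/well, 2 h settle; cmpd in DMSO, 24 h, 37 °C/5% CO2; luciferase reagent 10 min RT; luminescence.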
SMN2 splice enh: qHTS Assay for Enhancers of SMN2 Splice Variant Expression | HEK293 SMN2-luciferase splicing reporter, luminescence, 30-36 h | Potency, µM (series often up to 46.1 µM), without a hit: at the highest dose activity change, positive = activation, most hits filed as activators | 210,000 compounds, 2.8% hits | AID 1458, 2008; note: % of control where 0% means no effect; nearly all actives have a fitted effect of over 55% in size
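HEK293 cells carry an SMN2 […]–luciferase reporter in which exon 7 inclusion puts luciferase in frame. Cells were plated 10-12 h before compound addition, then incubated 30-36 h at 37C. ONE-Glo luminescence was read; sodium butyrate at 4.5 mM final served as control.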
* hit, by the source's call; ? = inconclusive; . = not tested or not shown. Calls come from the whole dose curve; as a rule, active = well fitted curve in the direction sought with a large enough effect; inconclusive = small, poorly fitted or top-dose-only effect, or another doubt; inactive = no such curve, though single readings can be large; an effect the other way counts as inactive or inconclusive. Potency is the fitted concentration of half-maximal effect.

SMILES | FLuc modulator | ELG1 DNA repair | ELG1 genotoxic | NPC1 prom act | Rab9 promoter act | SMN2 splice enh
Cc1ncc(CN2CCC(CO)(Cc3ccccc3)CC2)s1 | 0% | -5% | -2% | 1% | -12% | .
Cc1c(NC(=O)c2cccc(NC(=O)c3ccco3)c2)cccc1C(=O)O | 19µM* | 11% | 0% | -3% | 3% | 8%
Cc1ccc(C(=O)CC2(O)C(=O)N(Cc3ccccc3)c3ccc(Br)cc32)cc1 (stereo not drawn) | -5% | . | . | . | . | .
Cc1cccc(-c2noc(-c3c(C)noc3C)n2)c1 | ? | ? | 4% | 1.6µM* | 3.2µM* | .
CCCCCCc1cc2cc(C(N)=O)c(=N)oc2cc1O | 17µM* | ? | -8% | 2% | -1% | -2%
CCN(CC)c1ccc(C=C2C(=O)OC(c3ccccc3)OC2=O)cc1 (stereo not drawn) | 12µM* | ? | -9% | -2% | -1% | -3%
CC(NS(=O)(=O)c1ccc2c(c1)oc(=O)n2C)c1ccccc1 (stereo not drawn) | 4% | 3% | 10% | 9% | 8% | .
COc1cc(/C=N/Nc2nc(Nc3ccccc3)nc(N3CCCCC3)n2)ccc1OCC(=O)O | 0.95µM* | 9% | -2% | 12% | 17% | 15%
O=C1NC(=O)/C(=C/c2ccc(-c3cccc([N+](=O)[O-])c3)o2)S1 | ? | -14% | 2% | 11% | 21% | .
CCn1c(-c2csc3c2CCC(C)C3)n[nH]c1=S (stereo not drawn) | -1% | 5% | -3% | -2% | -5% | -17%
Cc1nn(C)cc1/C=N/NC(=O)c1ccco1 | 17µM* | ? | 13% | 25% | ? | .
COc1ccc(OC)c(NC(=O)[C@H](CSCc2ccccc2)N2Cc3ccccc3C2=O)c1 | 6% | . | . | . | . | -2%
O=C1N=C(N2CCCC2)S/C1=C\c1cn[nH]c1-c1ccccc1 | -15% | -17% | 10% | 14% | 13% | 9%
COc1ccc(NS(=O)(=O)c2ccc3oc(Nc4ccc5c(c4)OCCO5)nc3c2)cc1 | 19µM* | ? | 3% | 1% | 13% | 7%
COc1cccc2c1Oc1cc([N+](=O)[O-])cc(N(C)C(C)=O)c1C=C2 | 2% | ? | 16% | -2% | -1% | .
Cc1nc(NC(=O)c2cccs2)ccc1Br | 6µM* | ? | ? | 3.5µM* | 3.5µM* | 11µM*
O=C1NC(=O)/C(=C/c2ccccn2)S1 | ? | ? | 6% | -3% | 17% | .
CCOc1cc(S(=O)(=O)n2c(C)nc3ccccc32)ccc1F | -1% | -2% | -14% | 1% | -9% | -30%
CSc1ccc(CCNC(=O)c2ccc(-n3c(C)cc4c3CCCC4)cc2)cc1 | -3% | . | . | . | . | .
Cc1cccc(/C(N)=N/OC(=O)Cc2cccs2)c1 | 13µM* | ? | ? | ? | ? | 10%
CCCN1C2CCCC1CC(NC(=O)C1CCCCC1)C2 (stereo not drawn) | 2% | -2% | -1% | -5% | -7% | 6%
CCOC(=O)CSc1nnc(-c2ccccc2)o1 | ? | 20% | 2% | -2% | 0% | -7%
C=CCNC(=S)Nc1ccc(Br)cc1F | -2% | 11% | -2% | -2% | 1% | -20%
COc1cc2c(cc1OC)n(CC(=O)Nc1ccc(C)cc1C)c(=O)n1nc(-c3ccccc3)nc21 | 1% | . | . | . | . | 12%
CC(=O)Oc1ccc2nc(-c3cccs3)oc(=O)c2c1 | ? | 22% | 2% | -2% | -3% | -11%
SMILES | FLuc modulator | ELG1 DNA repair | ELG1 genotoxic | NPC1 prom act | Rab9 promoter act | SMN2 splice enh
Cc1cc2c(cc3c(SCc4ccccc4Cl)nnc(C)n32)o1 | 13µM* | . | . | . | . | .
CCOC(=O)c1c(C)[nH]c(C(=O)OCC(=O)c2ccccc2)c1C | 0.85µM* | ? | 0.92µM* | 0.5µM* | 0.45µM* | .
N#Cc1ccccc1OCc1nnc(-c2ccccc2Br)o1 | 5.4µM* | ? | ? | 2µM* | 1.4µM* | .
CC1CCN(c2nc3ccc(C(=O)NCc4ccccc4Cl)cc3s2)CC1 | 6.7µM* | . | . | . | . | -10%
CSCC(=O)N1CCCC(CNC(=O)c2ccc(-c3ccccc3)cc2)C1 (stereo not drawn) | 21µM* | ? | -6% | 2% | -2% | .
O=C(NCCN1CCOCC1)c1ccc(Cl)c(S(=O)(=O)NCc2ccccc2)c1 | . | 0% | 0% | . | . | .
S=C(Nc1ccccc1Cl)N1CCC(c2ccccc2)C1 (stereo not drawn) | 24µM* | ? | ? | 3.5µM* | 2.8µM* | 13µM*
O=C(NCCc1cccs1)C1CC(c2ccccc2[N+](=O)[O-])=NO1 (stereo not drawn) | 15µM* | ? | 15% | ? | ? | 24%
O=C(O)CC(c1cccc(O)c1)N1Cc2ccccc2C1=O (stereo not drawn) | 0% | 1% | 2% | 1% | -12% | .
Cc1cccc(C(=O)Nc2cccnc2Cl)c1 | ? | ? | 16% | 2% | 9% | .
COc1ccc(Cl)cc1NC(=O)CSc1cn(CC(=O)N2CCCCCC2)c2ccccc12 | -18% | . | . | . | . | .
CC(C)n1c(SCC(=O)Nc2ccccc2N2CCOCC2)nc2c1c(=O)n(C)c(=O)n2C | 1% | ? | -3% | -1% | 0% | -30%
COc1cccc(-c2cc(C(=O)Nc3cc(OC)c(OC)c(OC)c3)no2)c1 | ? | 23µM* | -23% | -17% | -7% | 9%
COc1cn(CC(=O)Nc2ccc(C)cc2)c(CN2CCCCC2)cc1=O | -2% | . | . | . | . | .
CCOc1ccc(NC(=O)CNc2ccc(C)cc2Cl)cc1 | 9.5µM* | -8% | 2% | -1% | -5% | -8%
COc1ccccc1NC(CC(=O)c1ccccc1)C(=O)OCC(=O)c1ccc(Br)cc1 (stereo not drawn) | 2.1µM* | ? | 2.1µM* | 20% | 11% | 27%
O=C(NCCc1cccs1)c1cccs1 | 13µM* | ? | ? | 2.8µM* | 2.8µM* | ?
